# Biological target: AgAbp1
# Experiment: SPOT peptide array binding signal intensity (averaged, normalized) (arbitrary units (background-subtracted, floor 0; scale differs between SH3 domains)); higher = stronger binding of the SH3 domain to the peptide
# Outline: (§1)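 Binding signal is given in arbitrary units that differ between domains and is the normalized, background-subtracted spot intensity averaged across replicates. Each GST-SH3 fusion from one of four yeast species was made in E. coli BL21(DE3), purified on glutathione Sepharose and incubated at 10 μg/ml overnight at 4°C on cellulose-bound synthetic 15-mer peptides in which cysteines were replaced by serines. Detection used anti-GST antibody, an HRP anti-mouse secondary and luminol, followed by imaging and Genespotter quantification.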
row,Binder,SPOT peptide array binding signal intensity
1,PHNPSPFFPPPDFND,≤ 0

# Biological target: AgBbc1
# Experiment: as above
# Outline: as §1
row,Binder,SPOT peptide array binding signal intensity
1,PHNPSPFFPPPDFND,3

# Biological target: AgBem1-D1
# Experiment: as above
# Outline: as §1
row,Binder,SPOT peptide array binding signal intensity
1,PHNPSPFFPPPDFND,16.5

# Biological target: AgBzz1-D1
# Experiment: as above
# Outline: as §1
row,Binder,SPOT peptide array binding signal intensity
1,PHNPSPFFPPPDFND,5

# Biological target: AgBzz1-D2
# Experiment: as above
# Outline: as §1
row,Binder,SPOT peptide array binding signal intensity
1,PHNPSPFFPPPDFND,22

# Biological target: AgCyk3
# Experiment: as above
# Outline: as §1
row,Binder,SPOT peptide array binding signal intensity
1,PHNPSPFFPPPDFND,≤ 0

# Biological target: AgFus1
# Experiment: as above
# Outline: as §1
row,Binder,SPOT peptide array binding signal intensity
1,PHNPSPFFPPPDFND,≤ 0

# Biological target: AgHof1
# Experiment: as above
# Outline: as §1
row,Binder,SPOT peptide array binding signal intensity
1,PHNPSPFFPPPDFND,≤ 0

# Biological target: AgHse1
# Experiment: as above
# Outline: as §1
row,Binder,SPOT peptide array binding signal intensity
1,PHNPSPFFPPPDFND,71

# Biological target: AgLsb1
# Experiment: as above
# Outline: as §1
row,Binder,SPOT peptide array binding signal intensity
1,PHNPSPFFPPPDFND,3

# Biological target: AgLsb4
# Experiment: as above
# Outline: as §1
row,Binder,SPOT peptide array binding signal intensity
1,PHNPSPFFPPPDFND,≤ 0

# Biological target: AgMyo5
# Experiment: as above
# Outline: as §1
row,Binder,SPOT peptide array binding signal intensity
1,PHNPSPFFPPPDFND,610

# Biological target: AgNbp2
# Experiment: as above
# Outline: as §1
row,Binder,SPOT peptide array binding signal intensity
1,PHNPSPFFPPPDFND,42

# Biological target: AgRvs167
# Experiment: as above
# Outline: as §1
row,Binder,SPOT peptide array binding signal intensity
1,PHNPSPFFPPPDFND,0.667

# Biological target: AgSho1
# Experiment: as above
# Outline: as §1
row,Binder,SPOT peptide array binding signal intensity
1,PHNPSPFFPPPDFND,≤ 0

# Biological target: AgSla1-D1-D2
# Experiment: as above
# Outline: as §1
row,Binder,SPOT peptide array binding signal intensity
1,PHNPSPFFPPPDFND,≤ 0

# Biological target: AgSla1-D3
# Experiment: as above
# Outline: as §1
row,Binder,SPOT peptide array binding signal intensity
1,PHNPSPFFPPPDFND,≤ 0

# Biological target: CaAbp1-D1
# Experiment: as above
# Outline: as §1
row,Binder,SPOT peptide array binding signal intensity
1,PHNPSPFFPPPDFND,2

# Biological target: CaAbp1-D2
# Experiment: as above
# Outline: as §1
row,Binder,SPOT peptide array binding signal intensity
1,PHNPSPFFPPPDFND,28

# Biological target: CaBbc1
# Experiment: as above
# Outline: as §1
row,Binder,SPOT peptide array binding signal intensity
1,PHNPSPFFPPPDFND,14

# Biological target: CaBem1-D1
# Experiment: as above
# Outline: as §1
row,Binder,SPOT peptide array binding signal intensity
1,PHNPSPFFPPPDFND,≤ 0

# Biological target: CaBzz1-D1
# Experiment: as above
# Outline: as §1
row,Binder,SPOT peptide array binding signal intensity
1,PHNPSPFFPPPDFND,1.5

# Biological target: CaBzz1-D2
# Experiment: as above
# Outline: as §1
row,Binder,SPOT peptide array binding signal intensity
1,PHNPSPFFPPPDFND,1.53e-05

# Biological target: CaCyk3
# Experiment: as above
# Outline: as §1
row,Binder,SPOT peptide array binding signal intensity
1,PHNPSPFFPPPDFND,1

# Biological target: CaFus1
# Experiment: as above
# Outline: as §1
row,Binder,SPOT peptide array binding signal intensity
1,PHNPSPFFPPPDFND,32.5

# Biological target: CaHof1
# Experiment: as above
# Outline: as §1
row,Binder,SPOT peptide array binding signal intensity
1,PHNPSPFFPPPDFND,≤ 0

# Biological target: CaHse1
# Experiment: as above
# Outline: as §1
row,Binder,SPOT peptide array binding signal intensity
1,PHNPSPFFPPPDFND,2

# Biological target: CaLsb1
# Experiment: as above
# Outline: as §1
row,Binder,SPOT peptide array binding signal intensity
1,PHNPSPFFPPPDFND,≤ 0

# Biological target: CaLsb4
# Experiment: as above
# Outline: as §1
row,Binder,SPOT peptide array binding signal intensity
1,PHNPSPFFPPPDFND,28

# Biological target: CaMyo5
# Experiment: as above
# Outline: as §1
row,Binder,SPOT peptide array binding signal intensity
1,PHNPSPFFPPPDFND,112

# Biological target: CaNbp2
# Experiment: as above
# Outline: as §1
row,Binder,SPOT peptide array binding signal intensity
1,PHNPSPFFPPPDFND,40.5

# Biological target: CaRvs167
# Experiment: as above
# Outline: as §1
row,Binder,SPOT peptide array binding signal intensity
1,PHNPSPFFPPPDFND,0.333

# Biological target: CaRvs167-3
# Experiment: as above
# Outline: as §1
row,Binder,SPOT peptide array binding signal intensity
1,PHNPSPFFPPPDFND,≤ 0

# Biological target: CaSho1
# Experiment: as above
# Outline: as §1
row,Binder,SPOT peptide array binding signal intensity
1,PHNPSPFFPPPDFND,7.5

# Biological target: CaSla1-D1-D2
# Experiment: as above
# Outline: as §1
row,Binder,SPOT peptide array binding signal intensity
1,PHNPSPFFPPPDFND,≤ 0

# Biological target: CaSla1-D3
# Experiment: as above
# Outline: as §1
row,Binder,SPOT peptide array binding signal intensity
1,PHNPSPFFPPPDFND,≤ 0

# Biological target: ScAbp1
# Experiment: as above
# Outline: as §1
row,Binder,SPOT peptide array binding signal intensity
1,PHNPSPFFPPPDFND,≤ 0
